# Data: PubChem BioAssay AID1347076 (National Center for Advancing Translational Sciences (NCATS), 2019)
# About 13,000 (3.2%) of roughly 400,000 compounds were called active. Where a call stands in place of a potency, no number is given. About 18% were inconclusive and are not listed. The sample holds actives, similar compounds and a random draw of the others, so the mix is not that of the screen. Calls follow the shape of the dose curve; as a rule, active = well fitted cell-killing curve with a large enough effect; inconclusive = small, poorly fitted or top-dose-only effect, or effect the other way; inactive = flat fitted curve, though single readings scatter.
# Test: qHTS assay for MDR1-selective chemotherapeutics: Primary screen using the drug-selected MDR subline cells KB-V1; also: nearly all actives have a fitted effect of over 60% in size
# Conditions: KB-V1 MDR cells viability, CellTiter-Glo, 72 h; series mostly up to 46.1 µM
# Method in brief: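 In this primary screen, KB-V1 cells overexpressing P-gp are incubated with library compounds (lowest to highest concentration) for 72 h at 37 degrees C before a luminescent ATP viability read.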
# Potency is read from the fitted curve at half-maximal effect.
row,Compound,Potency
1,CSc1nc(N(C)NC(=O)c2cccc(C)c2)c2ccccc2n1,0.206 µM (active)
2,Cc1nc(C(F)(F)F)ccc1C(=O)N1CCC1(C)C(=O)NS(=O)(=O)c1ccc(F)cc1F (centres undefined),inactive
3,CC(=NCc1ccco1)C1=C(O)c2ccccc2C1=O,inactive
4,CCN(CC)C(=O)C1=C(C)N(Cc2ccc(F)cc2)C(=O)C(CC(=O)NC2CCCC2)C1 (centres undefined),inactive
5,COc1ccc(NC(=O)C2(C)Cc3c(-c4ccc(C(N)=O)cc4)ccnc3O2)cc1 (centres undefined),inactive
6,O=C(C1CCN(S(=O)(=O)c2ccc(Br)s2)CC1)N1CCN(C2CCCCC2)CC1,inactive
7,Brc1ccc(-c2noc(-c3ccccc3)n2)o1,inactive
8,CC(C)(C)c1ccc(C(=O)NNC(=O)Cc2ccccc2)cc1,inactive
9,O=C(Nc1ccc2c(c1)OCCO2)C(C1CC1)N1CCC(Cc2ccccc2)CC1 (centres undefined),inactive
10,c1ccc2c(CSCc3nc4ccccc4[nH]3)cccc2c1,20.6 µM (active)
11,Cc1nn(-c2ccccc2)c(C)c1/C=N/NC(=O)CSc1nc2ccccc2c(=O)n1-c1ccccc1,inactive
12,NC(=O)c1c(NC(=O)CSc2nnc(-c3ccco3)n2N)sc2c1CCCC2,inactive
13,COc1ccc(N2c3ccccc3CN(Cc3ccccc3)[C@@H](C)[C@H]2Cc2ccc(-c3ccccc3)cc2)cc1,inactive
14,CC(C)(C)C(=O)Nc1cccc(-c2ccc[nH]2)n1,16.4 µM (active)
15,CN(Cc1cncn1C)c1ncnc2ccc(-c3ccc4c(c3)OCO4)cc12,inactive
16,COc1ccc(N(C)S(=O)(=O)c2ccc3c(c2)CC(C)N3C(=O)C2CC2)c(OC)c1 (centres undefined),8.2 µM (active)
17,Cc1nnc(NC(=O)CSc2nc(C3CCCCC3)nc3ccccc23)s1,inactive
18,Clc1cccc(Cc2c(-c3cccc(Cl)c3)nc3ccc(Cl)cn23)c1,inactive
19,COc1ccc(-c2cc3nc(NCCOc4ccccc4)ccn3n2)cc1,inactive
20,CC1=C(C(=O)N2CCOCC2)CC(CC(=O)NCc2cccs2)C(=O)N1CCCN1CCCC1=O (centres undefined),inactive
21,CCOc1ccc(CCN2C(=S)N([C@@H](CC(C)C)CN3CCC[C@@H]3CN3C(=S)NC[C@@H]3Cc3ccc(O)cc3)C[C@@H]2Cc2ccc(O)cc2)cc1,inactive
22,CC1(C(=O)NS(=O)(=O)c2cccs2)CCN1C(=O)Cc1ccc(-c2ccccc2)cc1 (centres undefined),inactive
23,O=C(c1ccc(S(=O)(=O)c2ccccc2)cc1)N1CCCCCC1,inactive
24,CCOc1ccc(NC(=O)Nc2ccc(N(C)C(C)=O)cc2)cc1,inactive

row,Compound,Potency
1,CC(=O)Nc1cccc(-c2ccnc3c2CC(C)(C(=O)NCc2ccccc2)O3)c1 (centres undefined),16.4 µM (active)
2,C=CCn1c(SCC(=O)NCc2ccccc2)nnc1-c1cc(Br)ccc1O,11.6 µM (active)
3,O=C(OCc1ccc(Br)cc1)c1cccc(-c2nnc(-c3ccccc3)o2)c1,9.2 µM (active)
4,CCc1oc(-c2ccc(OC)cc2)c(C(=O)OCCCCCO)c1C(C)OCCO (centres undefined),inactive
5,CC(C)(C)c1ccc(C(=O)NCCn2c(N)c(C#N)c3nc4ccccc4nc32)cc1,inactive
6,CC(=O)Cn1cnc2c(cnn2-c2ccccc2)c1=O,inactive
7,Cc1ccc(Cn2cc(CN3CC(N4CCN(C)CC4)CS3(=O)=O)nn2)cc1 (centres undefined),inactive
8,CCNC(=O)c1cc2c(c(-c3cccc(-c4cncnc4)c3)n1)[C@H](CCO)N(C(C)=O)C2,inactive
9,Cc1cccc2cc(CN(Cc3nnnn3Cc3ccccc3)C3CCCC3)c(=O)[nH]c12,20.6 µM (active)
10,Cc1cccc(CC(=O)Nc2c3c(nn2-c2cccc(Cl)c2)CS(=O)C3)c1 (centres undefined),20.6 µM (active)
11,Cc1ccc(NS(=O)(=O)c2ccc3c(c2)oc(=O)n3C)c(C)c1,inactive
12,COc1cc(C=NC2CCCCC2)ccc1O,inactive
13,COc1ccc(NC(=O)CN(C)C(=O)c2cc(C3CC3)nn2-c2ccccc2)cc1,inactive
14,O=C(NC(c1ccco1)c1cc(Cl)c2cccnc2c1O)c1ccccc1 (centres undefined),inactive
15,CCC(=O)N1CCc2cc(S(=O)(=O)NC(Cc3ccccc3)C(=O)NCc3ccccc3)ccc21 (centres undefined),inactive
16,COc1cccc(OCCn2c(-c3ccc(Br)cc3)nc3ccccc3c2=O)c1,inactive
17,CCOc1ccc(-c2nonc2NC(=O)c2oc3ccc(C)cc3c2C)cc1OCC,inactive
18,COc1cc(NC(=O)CCn2nc(C)cc2C)cc(OC)c1OC,inactive
19,COc1ccccc1N1CCN(Cc2cc(OC)c3c(c2)OCO3)CC1,inactive
20,CCOC(=O)C1CCN(c2ncnc3c2oc2ccc(Br)cc23)CC1,20.6 µM (active)
21,Cc1cc(C)c(S(=O)(=O)NCC(c2ccc3c(c2)OCO3)N2CCOCC2)c(C)c1 (centres undefined),10.3 µM (active)
22,CC(Sc1nnc(C2CC2)n1C1CC1)C(=O)Nc1ccc(C(N)=O)cc1 (centres undefined),inactive
23,COC(=O)[C@@]1(Cc2ccc(F)cc2)[C@H]2c3cc(C(=O)N(C)C)n(CCc4c[nH]c5ccc(OC)cc45)c3C[C@H]2CN1C(=O)c1ccccc1,18.4 µM (active)
24,CCc1cc(=O)oc2cc(OCC(=O)N3CCCc4ccccc43)ccc12,inactive

row,Compound,Potency
1,CCN(CC)S(=O)(=O)c1ccc(N2CCOCC2)c(NC(=O)C2COc3ccccc3O2)c1 (centres undefined),inactive
2,CC(C)(O)C1=C[N+](=O)CC=C1,inactive
3,Cc1ccc(NC(=O)C2(N3CCC3=O)CCCCC2)cc1,inactive
4,O=C(NCc1ccc2c(c1)OCO2)c1c(O)nc2sccn2c1=O,8.2 µM (active)
5,COc1ccc(C(=O)NNS(=O)(=O)c2ccc(C)cc2)cc1,inactive
6,CNC(=O)c1sc(NCc2ccccc2OC)nc1C,inactive
7,O=C(C1CC1)N1CCN=C1SCc1ccc(Cl)cc1,inactive
8,COc1ccc(/C=C2\SC(=S)N(CCC(=O)N3CCOCC3)C2=O)cc1OC,inactive
9,COc1ccc(C(=O)Cc2cnn(-c3ccccc3)c2)c(O)c1,inactive
10,CCOC(=O)C1CCCN(C(=O)c2ccc(N(C)C)cc2)CC1 (centres undefined),inactive
11,CCCCn1nnnc1C(c1cc2ccccc2o1)N(C)Cc1ccc(Cl)c(Cl)c1 (centres undefined),inactive
12,O=C(COC(=O)c1ccccc1)Nc1cccc(S(=O)(=O)N2CCOCC2)c1,inactive
13,COCCCNCCOCCOc1ccc(Cl)cc1Br,inactive
14,O=C(c1ccc(Cn2cc([N+](=O)[O-])cn2)o1)N1CCCC1,inactive
15,CN(C)CCNC(=O)Nc1cccc(Cl)c1Cl,inactive
16,O=c1ccc(S(=O)(=O)N2CCCC2)cn1Cc1nc(-c2ccccc2)no1,inactive
17,Cc1cc(Cl)ccc1NC(=O)Cc1ccc(NC(=O)N2CCCCc3ccccc32)cc1,inactive
18,CCN(CC)S(=O)(=O)c1cccc(NC(=O)c2ccc(S(=O)(=O)N3CCCC3)cc2)c1,inactive
19,CCN(CC)c1ncnc2c1ncn2[C@H]1CN(Cc2cccs2)C[C@@H](CO)O1,inactive
20,Oc1c(Br)cccc1/C=N/Nc1c(F)c(F)c(F)c(F)c1F,25.9 µM (active)
21,CN1CCN(C2Cc3ccc(Cl)cc3Sc3ccc(F)cc32)CC1 (centres undefined),16.4 µM (active)
22,COc1cccc(/C=C/C(=O)OCC(=O)N2CCN(c3ccccc3)CC2)c1,inactive
23,COC(=O)c1c(C)[nH]c(C(=O)/C=C/c2ccc(Cl)cc2)c1C,14.6 µM (active)
24,OC[C@@H]1CN(Cc2ccc(F)cc2)C[C@H](n2cnc3c(NC4CCCC4)ncnc32)O1,inactive

row,Compound,Potency
1,CC1(C(=O)NS(=O)(=O)c2ccccc2Cl)CCN1C(=O)c1cccc(F)c1 (centres undefined),inactive
2,CCN(CC)c1cc(NC2CCCCC2)c2c3c(onc13)-c1ccccc1C2=O,inactive
3,S=C(NCC1CCCO1)N1CCN(c2ccc(Cl)c(Cl)c2)CC1 (centres undefined),7.31 µM (active)
4,CC(Oc1ccc(Br)cc1)C(=O)NC1CCCCCC1 (centres undefined),inactive
5,COc1ccc(Cl)cc1-c1cc(C(=O)Nc2cc(OC)c(OC)c(OC)c2)[nH]n1,inactive
6,COc1ccccc1N1CCN(Cc2ccc(OC)c3ccccc23)CC1,16.4 µM (active)
7,O=C(NCC(O)c1nc2ccccc2[nH]1)c1ccc(Br)cc1 (centres undefined),inactive
8,O=C1N(Cc2ccccc2)c2ccc(Cl)cc2C1(O)c1c[nH]c2ccccc12 (centres undefined),inactive
9,COc1ccc(C2CC(c3cccc(OC)c3)=NN2c2ccc(S(N)(=O)=O)cc2)cc1 (centres undefined),inactive
10,CC1(C(=O)NS(=O)(=O)c2cccc(F)c2)CCN1C(=O)Cc1cc(F)ccc1F (centres undefined),inactive
11,Brc1ccccc1C1N=C(c2ccccc2)NO1 (centres undefined),inactive
12,COc1cccc(CNS(=O)(=O)c2ccc3c(c2)CC(C)N3C(=O)C2CCC2)c1 (centres undefined),inactive
13,CSCC(NS(=O)(=O)c1ccc(C)cc1)C(=O)O (centres undefined),inactive
14,C=CCSc1nc(Cc2ccc(Cl)cc2)nc2ccccc12,16.4 µM (active)
15,Cc1nc2ccccn2c(=O)c1NC(=O)c1ccc(Br)o1,inactive
16,Cc1occc1C(=O)Nc1nnc(C2CCCCC2)s1,16.4 µM (active)
17,O=C1c2ccccc2C(=O)N1CCCc1nc(-c2ccccc2)no1,18.4 µM (active)
18,C[C@H]1CN([C@@H](C)CO)C(=O)CCCn2cc(nn2)CO[C@@H]1CN(C)S(=O)(=O)c1ccc(-n2cccn2)cc1,inactive
19,COc1ccccc1C(=O)NC(CCSC)C(=O)N1CCN(C(C)=O)CC1 (centres undefined),inactive
20,NC(CSC(c1ccccc1)(c1ccccc1)c1ccc(-c2ccccc2)cc1)C(=O)O (centres undefined),inactive
21,Cc1ccc(C)c(N2CCN(C(=O)CCCCCn3c(=S)[nH]c4ccc(N5CCOCC5)cc4c3=O)CC2)c1,inactive
22,CN=c1scc(-c2cc(OC)ccc2OC)n1/N=C/c1c(C)[nH]c2ccccc12,inactive
